# Source: PubChem BioAssay AID504332 (National Center for Advancing Translational Sciences (NCATS), 2011)
# Among all 350,000 compounds or so, about 31,000 (8.9%) were called active. Inconclusive results (about 15%) are left out. What follows is part of a selection rich in actives, with near analogues and random picks from the rest. Unmarked numbers belong to inactive results. Calls come from the whole dose curve; as a rule, active = well fitted inhibition curve with a large enough effect; inconclusive = small, poorly fitted or top-dose-only effect; inactive = no such curve, though single readings can be large or run the other way.
# Biological target: Histone-lysine N-methyltransferase EHMT2 (Homo sapiens) (UniProt Q96KQ7)
# Assay: qHTS Assay for Inhibitors of Histone Lysine Methyltransferase G9a; note: nearly all actives have a fitted effect of over 75% in size
# Conditions: G9a H3K9 monomethylation, AlphaScreen, 2 h; series mostly up to 59 µM; activity, negative = inhibition: at the top concentration
# Method in brief: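 Signal arises when biotinylated H3K9 peptide, once monomethylated, bridges streptavidin donor and antibody-captured acceptor beads. Enzyme at 20 nM was preincubated 15 min with test compounds; peptide 500 nM and SAM 20 uM then reacted for 2 h.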
# % is set by controls: 0 for no effect and ±100 for the full control effect; potency is the fitted concentration of half-maximal effect.
# Chain of Histone-lysine N-methyltransferase EHMT2 (Homo sapiens) (Q96KQ7 913-1193 limits assumed): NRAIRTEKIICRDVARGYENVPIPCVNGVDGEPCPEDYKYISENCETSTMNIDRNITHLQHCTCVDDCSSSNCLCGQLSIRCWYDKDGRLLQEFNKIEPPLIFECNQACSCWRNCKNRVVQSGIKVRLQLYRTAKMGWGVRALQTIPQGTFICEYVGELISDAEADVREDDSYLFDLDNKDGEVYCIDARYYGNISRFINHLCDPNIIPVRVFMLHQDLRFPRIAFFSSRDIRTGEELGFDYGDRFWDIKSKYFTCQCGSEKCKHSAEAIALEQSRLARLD
Compound,"activity, negative = inhibition",Potency
O=C(CCNC(=O)c1ccc(Br)cc1)NCCCc1ccccc1,6.39% [at 102 µM],–
O=S(=O)(NCCCCCCNS(=O)(=O)c1c(F)cccc1F)c1ccc2c(c1)OCCO2,21.9% [at 2.33 µM],–
COc1ccccc1NC(=O)C1=C(C)NC2=C(C(=O)CCC2)C1c1ccc(C)o1 (stereo not given),–,50.1 µM (active)
COc1ccc(-c2cc3ncccc3cn2)cc1,-3.56% [at 0.501 µM],–
COc1ccccc1CN1CCC(CNC(=O)c2cnn(-c3cccc(Cl)c3)c2C2CCN(C(=O)OC(C)(C)C)CC2)CC1,-23.9%,–
COCC1CCN(C(=O)C2CCC(=O)N(Cc3cccc(C(F)(F)F)c3)C2)CC1 (stereo not given),15.3% [at 12.7 µM],–
COc1ccc(NC(=O)Cn2cc(C(=O)c3ccncc3)c(=O)c3cc(C)ccc32)cc1Cl,3.8% [at 12.7 µM],–
CCCCn1cc(S(=O)(=O)c2ccc(OCC)cc2)c(=O)c2cc(OC)c(OC)cc21,-30.4%,–
O=S(=O)(c1ccccc1)N1CCC(c2ccccc2)CC1,0.779% [at 2.33 µM],–
COc1ccc(Cn2ccc3nc(C)c(C(=O)Nc4ccc(C)c(F)c4)cc3c2=O)cc1,0.748%,–
COc1cc(C(=O)Nc2ccc(OCc3cc(=O)n4ccc(C)cc4n3)cc2)cc(OC)c1OC,0.891%,–
Cc1cccc(N2CCN(C(=O)Cn3ncc4c5ccccc5n(C)c4c3=O)CC2C)c1 (stereo not given),4.42%,–
CCOc1ccc(CN2CCN(Cc3c[nH]c4ccccc34)CC2)cc1,25.4% [at 2.33 µM],–
CCOCCc1nn2c(=O)cc(COC(=O)CNC(=O)c3ccc(C(C)(C)C)cc3)nc2s1,27.8%,–
O=C(CN1CCN(Cc2ccc(Cl)cc2)C1=O)NCc1ccc(F)cc1,-4.97%,–
CCCCOC(=O)c1ccc(N2C(=O)CC(N3CCN(C/C=C/c4ccccc4)CC3)C2=O)cc1 (stereo not given),–,inactive
COc1cccc(NC(=O)C(Sc2nnnn2C)c2ccccc2)c1 (stereo not given),5.67% [at 102 µM],–
Cc1ccc(NC(=O)CCCNC(=O)c2ccc(Cl)cc2)cc1S(=O)(=O)N1CCCCC1,-49.7% [at 102 µM],–
CCOC(=O)C1=NN(c2ccc(Cl)cc2)/C(=C/C2=NCCc3cc(OC)c(OC)cc32)S1,4.77%,–
CCc1cc(-c2n[nH]c(=S)n2CC(C)C)cs1,–,1.78 µM (active)
COc1cc(C#Cc2ccc3cc(CCCO)oc(=O)c3c2)cc(OC)c1,-2.15% [at 0.501 µM],–
CC1CC(=O)Nc2ccccc2N1C(=O)COc1ccc2cc(Br)ccc2c1 (stereo not given),-5.57% [at 2.33 µM],–
Cc1ccc(-c2nc(Cn3c(=O)cc(-c4ccccc4)c4c(C)nn(C)c43)c(C)o2)cc1,9.13%,–
Cc1ccc(-c2csc(NC(=O)Cc3cccs3)n2)cc1C,-13.1% [at 102 µM],–

Compound,"activity, negative = inhibition",Potency
CCCCOc1ccc(C(=O)Nc2cccc(-c3nc4ccccc4o3)c2C)cc1,-21%,–
Cc1csc(=NC(=O)c2ccccc2)n1CCO,-1.86%,–
CN(CCc1ccccn1)C(=O)c1ccc(OC2CCN(Cc3ccccn3)CC2)cc1,24.7% [at 0.501 µM],–
COc1ccc(C(C(O)C(=O)c2c[nH]c3ccccc23)N2CCN(c3ccccc3)CC2)cc1 (stereo not given),–,25.1 µM (active)
CC1CCCCN1S(=O)(=O)c1ccc(F)c(C(=O)Nc2ccccc2C(F)(F)F)c1 (stereo not given),11.3%,–
C=CCn1c(SCC(=O)Nc2ccc(NC(C)=O)cc2)nc2sc(C)c(C)c2c1=O,8.2% [at 12.7 µM],–
Fc1ccc(COc2cccc(-c3n[nH]c(=S)o3)c2)cc1,–,5.01 µM (active)
NS(=O)(=O)c1cccc(NC(=O)COC(=O)/C=C/c2ccco2)c1,–,25.1 µM (active)
N#Cc1ccccc1S(=O)(=O)N1CCN(Cc2c(O)ccc3ccccc23)CC1,-0.103% [at 2.33 µM],–
COc1ccccc1C(=O)N1CCN=C1SCc1cccnc1,4.75% [at 12.7 µM],–
O=c1[nH]c(=O)n(Cc2ccco2)c2c1C(C(F)(F)F)(C(F)(F)F)N=C(c1ccco1)N2,–,50.1 µM (active)
CCOC(=O)c1cc(Sc2ccccc2N)cc(C(=O)OCC)n1,45% [at 102 µM],–
O=C(CSc1nccn1Cc1ccc(F)cc1)NCc1ccccc1,-3.68%,–
COC(=O)c1cccc(Cn2nnc3sc4c(c3c2=O)CCC(C(C)(C)C)C4)c1 (stereo not given),-31.9%,–
COc1cccc(CNC(=O)CN2C(=O)NC(Cc3ccccc3)(c3ccccc3)C2=O)c1 (stereo not given),-1.58% [at 12.7 µM],–
O=C(NCc1ccccn1)c1c(O)c2c([nH]c1=O)CCCC2,13.7%,–
O=C(O)/C=C/c1ccc(S(=O)(=O)N2CCCCCC2)cc1,-30.8% [at 102 µM],–
COc1cc(OC)c(C(=O)NC2CCCCCC2)cc1OC,13.1% [at 12.7 µM],–
COc1ccccc1NS(=O)(=O)c1ccc(C)c(C(=O)NCC(c2ccco2)N(C)C)c1 (stereo not given),22.9% [at 0.501 µM],–
O=C(NNC(=O)c1cc(S(=O)(=O)N2CCCCC2)ccc1Cl)c1ccccc1O,36.2% [at 12.7 µM],–
CNC(=S)N/N=C/c1cn(Cc2ccc(C)cc2)c2ccccc12,–,44.7 µM (active)
O=C(CNC(=O)C1COc2ccccc2O1)N/N=C/c1cc(Br)c(O)c(Br)c1 (stereo not given),–,89.1 µM (active)
O=C(CSc1nc2ccccc2nc1Cc1ccccc1)N1CCCCC1,2.23%,–
Cc1cc(C)cc(NC(=O)C(OC(=O)c2ccc(O)cc2)c2ccccc2)c1 (stereo not given),-7.57% [at 12.7 µM],–

Compound,"activity, negative = inhibition",Potency
Cc1ccc(C(=O)NCCSc2c(C)[nH]c3ccccc23)cc1C,-33%,–
Cc1c(O)c(C)c2c(c1O)C(=O)C[C@@H](c1ccccc1)O2,17.8% [at 2.33 µM],–
CC(=O)Nc1ccc(NC(=O)C2CCCN(S(=O)(=O)c3ccc4c(c3)CCCC(=O)N4)C2)cc1 (stereo not given),-26.3%,–
c1cnc(Nc2nc(-c3ccc4ccccc4c3)cs2)nc1,27.1% [at 12.7 µM],–
COC(=O)c1cc(NC2c3ccccc3C(=O)N2c2ccc(Cl)cn2)cc(C(=O)OC)c1 (stereo not given),-10.9%,–
CCCn1c(=O)c(C(=O)Nc2cc(C)ccn2)c(O)c2ccccc21,-5.46% [at 0.501 µM],–
Cc1cc2oc(=O)cc(CN3CCN(Cc4ccccc4)CC3)c2cc1C,8.68% [at 102 µM],–
COc1ccc(NC(=O)c2sc3nc[nH]c(=O)c3c2C)cc1,8.43%,–
COc1ccc(CC(=O)Nc2sc(Cc3ccccc3)c(C)c2C(N)=O)cc1,-34.6% [at 102 µM],–
CC(Oc1ccc(Br)cc1)C(=O)NC1CCCCCC1 (stereo not given),35.3% [at 12.7 µM],–
CCOC(=O)c1cc2c(=O)n3ccccc3nc2n(CC2CCCO2)c1=NC(=O)c1ccccc1Br (stereo not given),7.77%,–
Cn1c(-c2ccc(C(F)(F)F)cc2)cc2onc(-c3ccccc3)c2c1=O,-9.13% [at 2.33 µM],–
CCOC(=O)C(=O)C1C(=O)Nc2ccccc21 (stereo not given),-47.2% [at 2.33 µM],–
CCN1CCN(CC(=O)c2cc(OC)c(OC)c(OC)c2)CC1,–,39.8 µM (active)
NC(=S)c1ccc(C(N)=S)o1,–,44.7 µM (active)
CCOC(=O)c1ccc(NC(=O)CCS(=O)(=O)c2ccc(C)cc2)cc1,-30.4%,–
COc1cc(OC)cc(-c2c(-c3ccc(F)cc3)c3cc(-c4ccc5cc[nH]c5c4)ccc3n2C)c1,26.5% [at 2.33 µM],–
Fc1ccc(-c2nn(-c3ccccc3Cl)c3c2cnc2ccccc23)cc1,8%,–
CC(C)NC(=O)/C(C#N)=C\c1ccc(N(C)C)c(Br)c1,–,39.8 µM (active)
C=C(C)C1CC=C(C)/C(=N\NC(=O)CNc2ccccc2OC)C1 (stereo not given),–,35.5 µM (active)
CCNC(=S)N(CCc1c(C)[nH]c2ccc(C)cc12)Cc1ccco1,–,50.1 µM (active)
CCOc1ccc(NC(=O)Cn2c(=O)n(CCCC(=O)NCc3ccc4c(c3)OCO4)c(=O)c3ccccc32)cc1,-29.8%,–
COC(=O)C(C)Sc1nc2c(c(=O)n(C)c(=O)n2C)n1Cc1cccc(C)c1 (stereo not given),–,20 µM (active)
COc1ccc(C(=O)NCC2CCCN2S(=O)(=O)c2cccs2)cc1OC (stereo not given),4.75% [at 102 µM],–

Compound,"activity, negative = inhibition",Potency
O=C(COC(=O)c1ccccc1)Nc1cccc(S(=O)(=O)N2CCOCC2)c1,2.49% [at 102 µM],–
CN(C)CCn1c2c(c(SCC(=O)NCc3ccccc3)nc1=O)CCC2,-1.82% [at 102 µM],–
O=C(c1cn(-c2ccccc2)nc1-c1cccnc1)N1CCN(S(=O)(=O)c2ccccc2F)CC1,-2.44% [at 12.7 µM],–
COc1ccc(Cn2c(=S)[nH]c3cc(C(=O)N4CCCCC4)ccc3c2=O)cc1,22.6% [at 102 µM],–
COc1cc(/C=C(\C#N)c2nc3c(s2)CC(C)CC3)ccc1O (stereo not given),–,50.1 µM (active)
Cc1cccc(C)c1NC(=O)CNC(=O)c1c(C)nn(-c2ccccc2)c1C,1.23% [at 102 µM],–
COc1cccc(C(=O)CC(=O)C(=O)Nc2ccc([N+](=O)[O-])cc2C)c1,-37.1% [at 102 µM],–
CC(NCc1cccs1)C(=O)Nc1cc(Cl)cc(Cl)c1 (stereo not given),–,5.01 µM (active)
O=c1c2ccccc2c(-c2ccc(F)cc2)nn1-c1ccc(C(F)(F)F)cc1,28.6%,–
O=C(C1CCCN(S(=O)(=O)c2ccc([N+](=O)[O-])cc2)C1)N1CCCCC1 (stereo not given),64.4% [at 102 µM],–
COc1cc(C(=O)NCc2ccncc2)cc(Br)c1OCc1ccccc1,1.4% [at 102 µM],–
COc1ccc(N2CCN(C(=O)c3cccs3)CC2)cc1,–,50.1 µM (active)
COc1ccc(Cc2nnc(NS(=O)(=O)Cc3ccccc3)s2)cc1,-8.52%,–
Cn1c(=O)c2c(n3c4ccccc4nc13)NC(=O)CC2c1cccc(Cl)c1 (stereo not given),-19.9%,–
COc1ccc(C)cc1NC(=O)CCc1c(C)nn(-c2ccc(N3CCOCC3)nn2)c1C,-3.72%,–
CCOC(=O)c1cccc(NS(=O)(=O)c2cc(-c3cnc(C)o3)ccc2OC)c1,3.04%,–
CCOC(=O)c1sc(=S)n2c1[nH]c(=O)c1ccc(C(=O)OC)cc12,–,7.94 µM (active)
COc1ccc(N2CCN(c3ccc([N+](=O)[O-])cc3Cl)CC2)cc1,–,7.94 µM (active)
CC(OC(=O)C1CC(=O)N(Cc2ccccc2)C1)C(=O)Nc1ccccc1[N+](=O)[O-] (stereo not given),–,56.2 µM (active)
CCOCCCNC(=O)C(NC(=O)Cc1c[nH]c2ccccc12)c1ccc(OC)cc1 (stereo not given),-26.9% [at 102 µM],–
COc1ccc(C)cc1NC(=O)CSc1nnc2ccc(-c3ccccn3)nn12,2.04% [at 0.501 µM],–
Cc1c(C)c(C)c(S(=O)(=O)NCCc2ccccn2)c(C)c1C,11% [at 102 µM],–
COc1ccc(C(=O)NC2CCN(C(=S)Nc3ccccc3)CC2)cc1,-1.57% [at 102 µM],–
